Bioassay records deposited in PubChem by several laboratories.
WT yeast gro inh – growth inhibition of WT yeast, mitochondrial fusion screen. mitochondrial fusion phenotypic screen, WT strain. inhibition, % at 10 µM. hit rate 2.1% among 190,000; in the data active means inhibition above about 58%; tested in S. cerevisiae
CHOP inhibitor – inhibitors of CHOP induction in ER stress response; AID 2732; inhibition, % at 10 µM; hit rate 3.8% among 220,000; CHO-K1 CHOP-promoter luciferase, tunicamycin-induced, 15-18 h;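 active means compounds that reduced the stress-induced luciferase reporter signal by more than about 70% of percent inhibition, limit read from the data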
Lmaj promast – reduces viability of Leishmania major promastigotes; AID 1063; inhibition, % at 10 µM; hit rate 9% among 200,000; resazurin fluorescence viability; in the data active means inhibition above about 50%;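 further: promastigotes grown with compound for 44 hours at 28 °C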
RAM inhibit – blocks the yeast RAM network | S. cerevisiae dse1pr::URA3 reporter, 5-FOA growth OD615, 2 d; analog-sensitive cbk1-as2 kinase mutant strain | inhibition, % at 50 µM | hit rate 1.8% among 190,000;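 active means inhibition above a set limit, 3 SD over mean compound inhibition, cut at about 8.4% in these data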;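 further: inhibition rescues growth on 5-FOA so higher OD means more RAM inhibition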
Numbers stand for hits. A selection: hits, their analogues and other compounds. The true share with any hit is near 13%.

`COC(=O)c1c(NC(=O)CN2CCC3(O)CCCCC3C2c2cc(OC)ccc2OC)sc(C)c1C` (configuration not stated) gave WT yeast gro inh 74, CHOP inhibitor inactive, Lmaj promast inactive and RAM inhibit inactive.
For Cc1ccc(NS(=O)(=O)c2cc(NC(=O)c3ccc4c(c3)NC(=O)CS4)ccc2Cl)c(C)c1 the results were WT yeast gro inh inactive, CHOP inhibitor inactive, Lmaj promast 87 and RAM inhibit inactive.
CC(C)CC(=O)Nc1cc2nn(-c3ccccc3)nc2cc1Cl was read as WT yeast gro inh inactive, CHOP inhibitor 85, Lmaj promast inactive and RAM inhibit inactive.
For COCCNc1nnc(SCC(=O)Nc2cc(-c3ccccc3)nn2-c2ccccc2)s1 the results were WT yeast gro inh inactive, CHOP inhibitor inactive, Lmaj promast inactive and RAM inhibit inactive.
For COc1ccccc1NC(=O)Cn1nnc(-c2ccccc2NC(=O)c2cccs2)n1 the results were WT yeast gro inh inactive, CHOP inhibitor inactive, Lmaj promast inactive and RAM inhibit inactive.
COc1cccc(C2(O)CC(C(F)(F)F)=NN2C(=O)c2ccccn2)c1 (configuration not stated) was read as WT yeast gro inh inactive, CHOP inhibitor inactive, Lmaj promast inactive and RAM inhibit inactive.
Screening Cn1c(O)c(N=Nc2nc(-c3ccccc3)cs2)c2ccccc21 returned WT yeast gro inh inactive, CHOP inhibitor inactive, Lmaj promast 66 and RAM inhibit inactive.
For O=C(O)CC(c1cccc([N+](=O)[O-])c1)N1Cc2ccccc2C1=O (configuration not stated) the results were WT yeast gro inh inactive, CHOP inhibitor inactive, Lmaj promast inactive and RAM inhibit inactive.
For O=C(NCc1ccco1)/C(=C/c1cccnc1)NC(=O)c1cccc(Br)c1 the results were WT yeast gro inh inactive, CHOP inhibitor inactive, Lmaj promast inactive and RAM inhibit inactive.
CC(C)C(=O)N(c1cc2sc(=O)oc2c2ccccc12)S(=O)(=O)c1cccs1 was read as WT yeast gro inh 92, CHOP inhibitor inactive, Lmaj promast 50 and RAM inhibit inactive.
Screening O=C(NC1CCCCC1)N(Cc1cc2cc3c(cc2[nH]c1=O)OCCO3)C1CCCCC1 returned WT yeast gro inh inactive, CHOP inhibitor inactive, Lmaj promast 69 and RAM inhibit inactive.
Screening O=c1[nH]c(/C=C/c2ccccc2OC(F)F)nc2c1cnn2-c1ccccc1 returned WT yeast gro inh inactive, CHOP inhibitor inactive, Lmaj promast 62 and RAM inhibit inactive.
CCOC(=O)C1CCCN(C(=O)Cn2sc3nc(C)cc(C)c3c2=O)C1 (configuration not stated) was read as WT yeast gro inh inactive, CHOP inhibitor 109, Lmaj promast inactive and RAM inhibit inactive.
`Cc1ccc(S(=O)(=O)N2CCN(C(=O)N(C)C)CC2)cc1` gave WT yeast gro inh inactive, CHOP inhibitor inactive, Lmaj promast inactive and RAM inhibit inactive.
For O=C(CN1C(=O)C2C3C=CC(C3)C2C1=O)N1CC(=O)N(CCc2ccccc2)C(=O)C1 (configuration not stated) the results were WT yeast gro inh inactive, CHOP inhibitor 74, Lmaj promast inactive and RAM inhibit inactive.
For CC(C)(C)SCCNC(=O)CSc1ccccc1 the results were WT yeast gro inh inactive and Lmaj promast inactive.
`CCCc1cc(=O)n2c([nH]c3ccccc32)c1C#N` gave WT yeast gro inh inactive, CHOP inhibitor inactive, Lmaj promast inactive and RAM inhibit inactive.
CCOC(=O)c1ccc(NC(=S)N2CCSC2c2ccc(Br)cc2)cc1 (configuration not stated) was read as WT yeast gro inh inactive, CHOP inhibitor inactive, Lmaj promast 87 and RAM inhibit inactive.
CC(=O)c1ccc(NC(=O)CCCN2C(=O)/C(=C/C(C)=C/c3ccccc3)SC2=S)cc1 was read as WT yeast gro inh inactive, CHOP inhibitor inactive, Lmaj promast inactive and RAM inhibit 10.4.
For CCc1nnc(NC(=O)CCC(=O)N2CCN(Cc3ccccc3)CC2)s1 the results were WT yeast gro inh inactive, CHOP inhibitor inactive, Lmaj promast inactive and RAM inhibit inactive.
For CCOC(=O)c1nn(-c2ccc(C)c(C)c2)c(=O)c2c(N)scc12 the results were WT yeast gro inh inactive, CHOP inhibitor 92, Lmaj promast inactive and RAM inhibit inactive.
Screening CCOC(=O)C1=NN(C(=O)COc2ccccc2)C(O)(c2ccc(Br)cc2)C1 (configuration not stated) returned WT yeast gro inh inactive, CHOP inhibitor inactive, Lmaj promast inactive and RAM inhibit inactive.
COc1ccc(C(=O)Cn2c(C(=O)/C=C/c3ccccc3)nc3ccccc32)cc1 was read as WT yeast gro inh inactive, CHOP inhibitor inactive, Lmaj promast 89 and RAM inhibit inactive.
`CCOc1ccc(NC(=O)CCSc2nc3c(c(CC)c2C#N)C(=O)CC(C)(C)C3)cc1` gave CHOP inhibitor inactive, Lmaj promast inactive and RAM inhibit inactive.
